Shown are actives, neighbours in structure and some others; about 1.8% of the full set was active somewhere.
LYPLA2 inh – counter-screen for PME1 inhibitors: inhibitors of human LYPLA2; O95372; recombinant LYPLA2, FP-Rh probe fluorescence polarization; inhibition, % at 5.9 µM; 320,000 tested, 0.38% active; AID 2177;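 active = inhibition above the screen-wide mean plus 3 SD, limit set per campaign, cut at about 26% in these data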;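 also: 0% = LYPLA2 with DMSO and 100% = wells lacking LYPLA2 enzyme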
Target sequence (O95372 whole entry, looked up): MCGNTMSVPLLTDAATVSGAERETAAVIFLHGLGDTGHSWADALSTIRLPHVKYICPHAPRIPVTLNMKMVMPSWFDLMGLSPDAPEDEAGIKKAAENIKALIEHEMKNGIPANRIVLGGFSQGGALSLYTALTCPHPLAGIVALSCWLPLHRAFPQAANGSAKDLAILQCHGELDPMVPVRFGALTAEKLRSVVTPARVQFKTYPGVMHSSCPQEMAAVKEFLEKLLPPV
Fam108B inh – blocks mouse Fam108B hydrolase in RBBP9 counter-screen | inhibition, % at 9.51 µM | recombinant Fam108B, FP-Rh probe fluorescence polarization | 300,000 tested, 0.33% active;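 active = inhibition above the screen mean inhibition plus 3 SD, computed separately per campaign, cut at about 18% in these data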;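 also: inhibitors lower polarization as less probe binds the enzyme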
LYPLA1 inh – LYPLA1 (human) inhibition in PME1 counter-screen. O75608. recombinant LYPLA1, FP-Rh probe fluorescence polarization. inhibition, % at 5.9 µM. 320,000 tested, 0.16% active. AID 2174;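 active = inhibition above the mean of all tested compounds plus 3 SD, set per campaign, cut at about 14% in these data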;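 also: inhibitors block serine hydrolase probe labeling of LYPLA1 so polarization falls; 0% = enzyme with DMSO and 100% = wells lacking LYPLA1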
Target sequence (O75608 whole entry, looked up): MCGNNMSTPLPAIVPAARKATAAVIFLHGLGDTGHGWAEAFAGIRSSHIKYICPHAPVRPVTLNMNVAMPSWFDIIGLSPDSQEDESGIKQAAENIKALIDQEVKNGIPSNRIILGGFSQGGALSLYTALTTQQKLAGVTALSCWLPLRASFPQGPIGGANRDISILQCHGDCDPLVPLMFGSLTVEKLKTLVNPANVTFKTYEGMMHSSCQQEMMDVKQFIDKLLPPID
PME-1 inh – PME-1 (human) inhibition; inhibition, % at 5.9 µM; 320,000 tested, 0.53% active; recombinant PME-1, FP-Rh probe fluorescence polarization; Q9Y570;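 active = inhibition above the campaign mean of all compounds plus 3 SD, cut at about 26% in these data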;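 also: competitive labeling of PME-1 active site by serine hydrolase directed probe; 0% = PME-1 with DMSO and 100% = wells lacking PME-1 enzyme; inhibitors block probe labeling so polarization falls and inhibition rises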
PAD4 inh – blocks human protein arginine deiminase 4; AID 485272; inhibition, % at 6.36 µM; Q9UM07; 330,000 tested, 0.41% active; recombinant PAD4, RCA probe fluorescence polarization;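 active = percent inhibition above a cutoff equal to the mean of all tested compounds plus 3 SD, cut at about 15% in these data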;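 also: 0% = PAD4 with RCA probe and DMSO and 100% = probe without PAD4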
GSTO1 counter – counter-screen for RBBP9 inhibitors: inhibitors of human GSTO1. P78417. recombinant GSTO1, activity-based probe fluorescence polarization. inhibition, % at 5.96 µM. 300,000 tested, 1.1% active. AID 1974;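 active = inhibition above the campaign mean inhibition plus 3 SD, cut at about 35% in these data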;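 also: 0% = GSTO1-1 with DMSO and 100% = wells lacking GSTO1-1 enzyme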
Target sequence (P78417 whole entry, looked up): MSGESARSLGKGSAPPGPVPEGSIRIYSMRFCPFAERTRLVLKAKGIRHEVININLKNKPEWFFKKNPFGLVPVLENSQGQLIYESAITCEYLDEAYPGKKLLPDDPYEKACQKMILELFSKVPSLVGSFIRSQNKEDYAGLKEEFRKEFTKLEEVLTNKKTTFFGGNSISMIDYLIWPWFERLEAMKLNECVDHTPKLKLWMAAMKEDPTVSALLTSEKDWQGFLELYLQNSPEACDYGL
Fam108b confirm – confirmation of mouse Fam108b serine hydrolase inhibitors; recombinant Fam108b, FP-Rh probe fluorescence polarization; shares compounds with Fam108B inh; inhibition, % at 9.51 µM; 930 tested, 44% active;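 active = inhibition above a limit from the primary screen, the mean over all compounds plus 3 SD, cut at about 19% in these data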;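 also: 0% = median of active Fam108b wells and 100% = catalytically dead S170A mutant; inhibitors free the probe so polarization falls as inhibition rises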
Fam108b ABPP HTS – inhibits mouse Fam108b in gel-based ABPP. recombinant Fam108b, fluorophosphonate probe. 260 tested, 44% active. inhibition, % at 20 µM. shares compounds with Fam108B inh. AID 588649; in the data active = inhibition above about 40%
GSTO1 inh conf – confirmation of human GSTO1 inhibitors; shares compounds with GSTO1 counter; recombinant GSTO1, probe fluorescence polarization; inhibition, % at 5.96 µM; 2,400 tested, 54% active;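 active = inhibition above the primary screen's cutoff, its mean inhibition plus 3 SD, cut at about 35% in these data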;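 also: loss of polarization as inhibitors block binding of rhodamine sulfonate ester activity probe; 0% = GSTO1 with DMSO and 100% = wells lacking GSTO1 enzyme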
LYPLA1 confirm – counter-screen for PME1 inhibitors: confirmation of human LYPLA1 inhibitors | shares compounds with LYPLA1 inh | recombinant LYPLA1, FP-Rh probe fluorescence polarization | inhibition, % at 5.9 µM | 480 tested, 69% active;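 active = mean inhibition across replicates above the hit cutoff set in the primary screen, cut at about 15% in these data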;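 also: loss of FP-Rh probe labeling of LYPLA1 seen as lower polarization; 0% = LYPLA1 with DMSO and 100% = wells lacking LYPLA1 enzyme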
LYPLA2 conf – counter-screen for PME1 inhibitors: confirmation of human LYPLA2 inhibitors; inhibition, % at 5.9 µM; recombinant LYPLA2, FP-Rh probe fluorescence polarization; 1,100 tested, 72% active; shares compounds with LYPLA2 inh;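 active = mean inhibition across replicates above the hit cutoff set in the primary screen, cut at about 26% in these data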;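 also: blocked labeling of the enzyme by serine hydrolase FP-Rh probe lowers polarization; 0% = enzyme with DMSO and 100% = wells lacking LYPLA2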
PAD4 FP conf – PAD4 (human) inhibition, confirmed. shares compounds with PAD4 inh. recombinant PAD4, RCA probe fluorescence polarization. inhibition, % at 6.36 µM. 1,200 tested, 28% active. AID 488796;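 active = mean inhibition across replicates above the hit cutoff set by the earlier primary screen, cut at about 15% in these data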;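 also: inhibitors block active-site labeling by the probe so polarization falls; 0% = PAD4 with probe and DMSO and 100% = probe without PAD4 enzyme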
Active calls of the source: *.

Results for CCc1ccc(S(=O)(=O)/N=C2\C=C(Nc3cccc(C(=O)O)c3)C(=O)c3ccccc32)cc1 ?
LYPLA2 inh: 15; Fam108B inh: 57*; LYPLA1 inh: 10; PME-1 inh: 29*; PAD4 inh: 71*; GSTO1 counter: 98*; Fam108b confirm: 78*; Fam108b ABPP HTS: 40*; GSTO1 inh conf: 92*; PAD4 FP conf: 66*

Results for CNc1ccc2c3c(cccc13)C(=O)N(C)C2=O ?
LYPLA2 inh: 82*; Fam108B inh: 62*; LYPLA1 inh: 59*; PME-1 inh: 77*; PAD4 inh: 95*; GSTO1 counter: 40*; Fam108b confirm: 47*; Fam108b ABPP HTS: 25; GSTO1 inh conf: 31; LYPLA1 confirm: 47*; LYPLA2 conf: 59*; PAD4 FP conf: 86*

How did Cc1ccc(NS(=O)(=O)c2cc(C(=O)Nc3cccc([N+](=O)[O-])c3)ccc2C)cc1 do in these assays?
LYPLA2 inh: -49; Fam108B inh: -17; LYPLA1 inh: -29; PME-1 inh: -33; PAD4 inh: -7; GSTO1 counter: -28

Results for COc1cccc(NC(=O)COC(=O)CCC(=O)c2cccs2)c1 ?
LYPLA2 inh: 2; LYPLA1 inh: -2; PME-1 inh: 4; PAD4 inh: -1

What do the screens show for `Cc1ccc(CSCC(=O)N(C)CC(=O)Nc2ccccc2C(F)(F)F)cc1`?
LYPLA2 inh: 3; Fam108B inh: -2; LYPLA1 inh: -1; PME-1 inh: 0; PAD4 inh: 3; GSTO1 counter: 11

How did Cc1ccccc1NC1=C/C(=N\S(=O)(=O)c2ccc(C(=O)O)cc2)c2ccccc2C1=O do in these assays?
LYPLA2 inh: 32*; Fam108B inh: 54*; LYPLA1 inh: 7; PME-1 inh: 36*; PAD4 inh: 71*; GSTO1 counter: 90*; Fam108b confirm: 89*; Fam108b ABPP HTS: 30; GSTO1 inh conf: 93*; PAD4 FP conf: 58*

Results for CC1CCCC(C)N1C(=O)COC(=O)Cc1ccc(F)cc1 (configuration not stated) ?
LYPLA2 inh: -3; Fam108B inh: 0; LYPLA1 inh: 4; PME-1 inh: -5; PAD4 inh: 2; GSTO1 counter: 7

What do the screens show for `COc1cccc2c1C(=O)c1c(O)c3c(c(O)c1C2=O)C[C@](O)(C(C)=O)C[C@H]3O[C@@H]1C[C@@H](N)[C@@H](O)[C@@H](C)O1`?
LYPLA2 inh: 50*; Fam108B inh: 43*; LYPLA1 inh: 64*; PME-1 inh: 51*; PAD4 inh: 73*; GSTO1 counter: 48*; Fam108b confirm: 42*; GSTO1 inh conf: 40*; LYPLA1 confirm: 64*; LYPLA2 conf: 41*

How did O=[N+]([O-])c1cc(Cl)cc(C=NNC(=S)Nc2cc(S(=O)(=O)N3CCOCC3)ccc2Cl)c1O do in these assays?
Fam108b ABPP HTS: 0

Results for CCOC(=O)c1ccc(NC(=S)NNC(=O)C2(C)CC2(Cl)Cl)cc1 (configuration not stated) ?
LYPLA2 inh: 12; Fam108B inh: 3; LYPLA1 inh: 1; PME-1 inh: 3; PAD4 inh: -1; GSTO1 counter: -15

How did O=C(O)CSc1cc(NS(=O)(=O)c2ccc(Cl)cc2)c2ccccc2c1O do in these assays?
LYPLA2 inh: 28*; Fam108B inh: 28*; LYPLA1 inh: 4; PME-1 inh: 28*; PAD4 inh: 31*; GSTO1 counter: 88*; Fam108b confirm: 19*; LYPLA2 conf: 13; PAD4 FP conf: -6

Results for Cn1c(=O)cc(Nc2ccccc2)[nH]c1=O ?
LYPLA2 inh: 2; Fam108B inh: 0; LYPLA1 inh: 0; PME-1 inh: -1; PAD4 inh: 1; GSTO1 counter: 12

Results for COc1ccc(OC)c(-c2c3cc(O)c(=O)cc-3oc3cc(O)c(O)cc23)c1 ?
LYPLA2 inh: 77*; Fam108B inh: 73*; LYPLA1 inh: 85*; PME-1 inh: 59*; PAD4 inh: 55*; GSTO1 counter: 50*; Fam108b confirm: 110*; GSTO1 inh conf: 73*; LYPLA1 confirm: -22; LYPLA2 conf: -83; PAD4 FP conf: active

What do the screens show for `CC(=O)Oc1ccc2c(c1)Oc1cc(OC(C)=O)ccc1C21OC(=O)c2ccccc21`?
LYPLA2 inh: 119*; Fam108B inh: 107*; LYPLA1 inh: 106*; PME-1 inh: 121*; PAD4 inh: 99*; GSTO1 counter: 72*; Fam108b confirm: 145*; Fam108b ABPP HTS: 0; GSTO1 inh conf: 84*; LYPLA1 confirm: 98*; LYPLA2 conf: 121*; PAD4 FP conf: 128*

What do the screens show for `Cc1ccc(C)c(NC(=S)Nc2cccc3cnccc23)c1`?
LYPLA2 inh: 0; Fam108B inh: 1; LYPLA1 inh: -2; PME-1 inh: 0; PAD4 inh: -4; GSTO1 counter: 11

How did COc1ccc(Oc2ccc(C(F)(F)F)cc2NC(=O)c2ccc(F)cc2)cc1 do in these assays?
LYPLA2 inh: -7; Fam108B inh: -8; LYPLA1 inh: -4; PME-1 inh: -5; PAD4 inh: -5; GSTO1 counter: -6

What do the screens show for `CCOc1cccc(/C=N/NC(=S)Nc2cc(S(=O)(=O)N3CCOCC3)ccc2N2CCOCC2)c1O`?
LYPLA2 inh: 34*; Fam108B inh: 18*; LYPLA1 inh: 2; PME-1 inh: 32*; PAD4 inh: 3; GSTO1 counter: -66; Fam108b confirm: 13; LYPLA2 conf: 43*

How did O=C(CCl)NC1(C(F)(F)F)C(=O)Nc2c1c(=O)[nH]c(=O)n2-c1ccccc1 (configuration not stated) do in these assays?
LYPLA2 inh: 4; Fam108B inh: 2; LYPLA1 inh: 1; PME-1 inh: -4; PAD4 inh: 0; GSTO1 counter: 67*; GSTO1 inh conf: 71*

Screens from PubChem.
